Data from PubChem BioAssay (NCI).
Compounds without any hit were thinned out: in the full panel of roughly 79,000, 15% have a hit. The source made the active and inactive calls. No stated cut-off is given here; in the data, active means growth inhibition above about 70%; inactive means the rest.

Assays:
[1] = NCI Yeast Anticancer Drug Screen. Data for the wt1 strain (AID 149);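 further: 0% = growth of vehicle-treated wt1 cultures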; settings: S. cerevisiae wt1 strain (SPY 50644) growth inhibition, hits give high values
Summary of the method: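 Compounds are added to wt1 yeast cultures. Growth is then measured. Inhibition is expressed relative to vehicle-treated controls.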

[2] = NCI Yeast Anticancer Drug Screen. Data for the rad50EPP+ strain (AID 151);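 further: 0% = growth of vehicle-treated control cultures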; settings: S. cerevisiae rad50 mutant strain, hits give high values
Summary of the method: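 rad50EPP+ yeast treated with test compounds. Readout: growth vs vehicle control.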

[3] = NCI Yeast Anticancer Drug Screen. Data for the rad50 strain (AID 155);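 further: 0% = growth of vehicle-only cultures of the same strain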; settings: S. cerevisiae rad50 strain growth inhibition, hits give high values
Summary of the method: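 Inhibition values express reduced yeast growth in compound-treated cultures relative to vehicle-treated controls.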

[4] = NCI Yeast Anticancer Drug Screen. Data for the mec2-1 strain (AID 157); settings: S. cerevisiae mec2-1 strain, hits give high values
Summary of the method: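 Growth inhibition is read against vehicle-treated controls after compound exposure of the mec2-1 yeast strain, which is defective in DNA damage repair or cell cycle control.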

[5] = NCI Yeast Anticancer Drug Screen. Data for the rad14 strain (AID 159);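 further: 0% = growth of vehicle-treated control cultures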; settings: S. cerevisiae rad14 strain growth inhibition, hits give high values
Summary of the method: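 A mutant yeast strain defective in DNA damage repair is treated with compound; inhibition of its growth is scored against untreated, vehicle-exposed cultures.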

[6] = NCI Yeast Anticancer Drug Screen. Data for the sgs1 mgt1 strain (AID 161);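 further: 0% = growth of cultures given vehicle only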; settings: S. cerevisiae sgs1 mgt1 strain, hits give high values
Summary of the method: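 Compounds are added to genetically altered yeast, and growth is compared with cultures given vehicle alone to give percent inhibition.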

[7] = NCI Yeast Anticancer Drug Screen. Data for the cln2 rad14 strain (AID 165);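 further: 0% = growth equal to vehicle treated cultures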; settings: S. cerevisiae cln2 rad14 strain, hits give high values
Summary of the method: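 Growth inhibition, relative to vehicle-treated controls, is the read-out. The test organism is a yeast strain with defined genetic alterations, cln2 rad14.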

[8] = NCI Yeast Anticancer Drug Screen. Data for the bub3 strain (AID 167); settings: S. cerevisiae bub3 mutant strain, hits give high values
Summary of the method: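 Steps: expose the mutant yeast strain to compound; grow alongside vehicle-treated cultures; measure growth; express inhibition against the vehicle cultures.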

[9] = NCI Yeast Anticancer Drug Screen. Data for the wt2 strain (AID 169);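 further: 0% = growth of vehicle-treated yeast cultures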; settings: S. cerevisiae wt2 strain growth inhibition, hits give high values
Summary of the method: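 Compound exposure of yeast; growth compared with vehicle controls; inhibition reported.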

[10] = NCI Yeast Anticancer Drug Screen. Data for the mlh1 strain (AID 171);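 further: 0% = growth of vehicle-treated control cultures of the same strain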; settings: S. cerevisiae mlh1 strain growth inhibition, hits give high values
Summary of the method: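 Compounds are applied to a genetically altered yeast strain, and its growth is compared with that of vehicle-treated cultures to give percent inhibition.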

[11] = NCI Yeast Anticancer Drug Screen. Data for the sgs1 strain (AID 173);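 further: 0% = growth of vehicle-only control cultures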; settings: S. cerevisiae sgs1 mutant, hits give high values
Summary of the method: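 Compounds applied to genetically altered yeast; growth compared with vehicle-treated cultures to give % inhibition.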

[12] = NCI Yeast Anticancer Drug Screen. Data for the mlh1 rad18 strain (AID 175); settings: S. cerevisiae mlh1 rad18 strain growth inhibition, hits give high values
Summary of the method: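 Cells of a genetically altered yeast strain, deficient in DNA damage repair, were treated with compound. Their growth was then compared with that of vehicle-treated cultures to give inhibition.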

[13] = NCI Yeast Anticancer Drug Screen. Data for the rad18 strain (AID 177); settings: S. cerevisiae rad18 mutant growth inhibition, hits give high values
Summary of the method: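 Compounds are applied to a repair-deficient yeast strain, and growth is compared with that of vehicle-treated cultures to give percent inhibition.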

[14] = at 5.0 µM (retest, dose inferred, filed as 0.5)
[15] = at 50.0 µM (retest, dose inferred, filed as 5.0)

Measured: growth inhibition

O=CC(=C(I)I)c1ccccc1
active: [1]; at 11.0 µM 88% | [1]; at 33.0 µM 99% | [1]; at 100.0 µM 90% | [2]; at 1.2 µM 91% | [2]; at 3.7 µM 96% | [2]; at 11.0 µM 97% | [2]; at 33.0 µM 98% | [2]; at 100.0 µM 99% | [3]; at 1.2 µM 93% | [3]; at 3.7 µM 95% | [3]; [14] 97% | [3]; at 11.0 µM 97% | [3]; at 33.0 µM 99% | [3]; [15] 100% | [3]; at 50.0 µM 85.7% | [3]; at 100.0 µM 97% | [4]; at 11.0 µM 99% | [4]; at 33.0 µM 99% | [4]; [15] 99% | [4]; at 50.0 µM 88.9% | [4]; at 100.0 µM 97% | [5]; at 11.0 µM 73% | [5]; at 33.0 µM 99% | [5]; at 100.0 µM 86% | [6]; [15] 99% | [6]; at 50.0 µM 90.8% | [7]; [15] 100% | [7]; at 50.0 µM 91.5% | [8]; at 33.0 µM 99% | [8]; [15] 100% | [8]; at 50.0 µM 92.2% | [8]; at 100.0 µM 99% | [9]; at 33.0 µM 99% | [9]; at 100.0 µM 99% | [10]; at 11.0 µM 81% | [10]; at 33.0 µM 97% | [10]; at 100.0 µM 85% | [11]; at 3.7 µM 79% | [11]; at 11.0 µM 99% | [11]; at 33.0 µM 99% | [11]; at 100.0 µM 99% | [12]; [15] 100% | [12]; at 50.0 µM 93.1% | [13]; at 3.7 µM 72% | [13]; at 11.0 µM 96% | [13]; at 33.0 µM 98% | [13]; at 100.0 µM 95%
inactive: [1]; at 1.2 µM 15% | [1]; at 3.7 µM 41% | [4]; at 1.2 µM 28% | [4]; at 3.7 µM 67% | [4]; [14] 33% | [5]; at 1.2 µM 20% | [5]; at 3.7 µM 38% | [6]; [14] 43% | [7]; [14] 2% | [8]; at 1.2 µM -6% | [8]; at 3.7 µM -4% | [8]; [14] -17% | [8]; at 11.0 µM 27% | [9]; at 1.2 µM 4% | [9]; at 3.7 µM 5% | [9]; at 11.0 µM 38% | [10]; at 1.2 µM 13% | [10]; at 3.7 µM 32% | [11]; at 1.2 µM 56% | [12]; [14] 18% | [13]; at 1.2 µM 50%
